VACV mCherry inh: qHTS for Stage-Specific Inhibitors of Vaccinia Orthopoxvirus: mCherry Reporter Primary qHTS. Potency, µM (titrated, usually from 36.5 µM), without a hit: at the highest dose activity change, negative = inhibition, hits mostly inhibitors. Vaccinia virus mCherry reporter infection, fluorescence. AID 720579, 2013. actives 0.63% (n = 310,000); calls by dose curve; tested in A549 cells; further: potency means the concentration at half of the fitted maximal effect; nearly all actives have a fitted effect of over 35% in size
HCV inhibitor: qHTS Assay for Inhibitors of Hepatitis C Virus (HCV); Huh7.5.1 HCVcc-Cre infection, luciferase reporter, 44 h; Potency, µM (series often up to 41.8 µM), for inactives: at the highest dose activity change, negative = inhibition, actives largely listed as inhibitors; actives 3.4% (n = 340,000); AID 651820, 2012; further: potency means the concentration at half of the fitted maximal effect
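After 44 h co-culture of compound, cells and HCVcc-Cre (~0.5 moi), substrate is added for 15 min at room temperature and luciferase measured over 15 sec. Cells were seeded at 1,000/well and pre-cultured 4 h.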
HCMV antiviral: qHTS Assay for inhibitors of the human cytomegalovirus (HCMV); HFF cells, HCMV-luciferase reporter, 72 h; stronger effect = lower value; activity change, negative = inhibition, % at 57.5 µM; actives 4.5% (n = 410,000); AID 1259415, 2018; in the data active means activity change below about -60%; inconclusive means no clear call, values can overlap the other calls; inactive means above about -39%
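Inhibition of viral replication was scored as loss of reporter luminescence in HFFs infected with HCMV-luciferase (MOI 1 PFU/cell) for 72 h; compounds tested at 2 doses, normalized to buffer and Salinomycin controls.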
VACV Venus inh: qHTS for Stage-Specific Inhibitors of Vaccinia Orthopoxvirus: Venus Reporter Primary qHTS; Vaccinia virus Venus reporter expression, fluorescence; Potency, µM (series often up to 36.5 µM), without a hit: at the top dose activity change, negative = inhibition, most hits filed as inhibitors; actives 0.46% (n = 330,000); AID 720580, 2013; calls by dose curve; tested in A549 cells; further: potency means the concentration at half of the fitted maximal effect; nearly all actives have a fitted effect of over 30% in size
Sm TGR block: qHTS Assay for the Inhibitors of Schistosoma Mansoni Peroxiredoxins. purified TGR, DTNB reduction, TNB absorbance 405 nm. AID 485364, 2010. Potency, µM (series often up to 114 µM), without a hit: top-dose activity change, negative = inhibition, most hits filed as inhibitors. actives 3% (n = 360,000); further: potency means the concentration at half of the fitted maximal effect; nearly all actives have a fitted effect of over 60% in size
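Kinetic colorimetric format: TGR-catalysed, NADPH-driven DTNB reduction monitored via TNB absorbance. Enzyme dispensed at 20 nM; compound exposure 15 min at room temperature before reaction start.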
FMDV antiviral: High Throughput Screening for Foot and Mouth Disease Virus Antivirals; FMDV antiviral cell-based qHTS; Potency, µM (doses to about 57.9 µM), for inactives: at the highest dose activity change, negative = inhibition, hits mostly inhibitors; actives 1.2% (n = 410,000); calls by dose curve; tested in HEK293T cells; further: read-out not given here; potency means the concentration at half of the fitted maximal effect; nearly all actives have a fitted effect of over 45% in size
* marks the source's active call; other numbers are inactive results; i = inactive; ? = inconclusive; . = no result given; + = active, no number; [ ] = remark or other dose. An excerpt weighted towards active compounds, which were near 9.3% of everything screened. Unless noted, the call rests on the fitted dose curve; in most records, active means well fitted curve in the direction sought with a large enough effect; inconclusive means small, poorly fitted or top-dose-only effect, or another doubt; inactive means no such curve, though single readings can be large; an effect the other way counts as inactive or inconclusive. On the % scale 0 is the no-effect control and ±100 the full control effect.

SMILES | VACV mCherry inh | HCV inhibitor | HCMV antiviral | VACV Venus inh | Sm TGR block | FMDV antiviral
CCOc1ccc(C(=O)Cn2c(=O)n3nc(CCn4nc(C)cc4C)nc3c3cc(OC)c(OC)cc32)cc1 | 3.5µM* | . | 7 | ? | -4% | -7%
O=C(NC(=S)NNS(=O)(=O)c1ccccc1)c1cccnc1 | -10% | 4% | -5 | -20% | 8.9µM* | -18%
CCCOc1ccccc1N1C(=O)CC(N(O)c2ccccc2)C1=O (stereo not given) | i | -3% | -40 | -10% | -14% | -22%
CCCC(C(=O)NCc1ccco1)N(C(=O)CNS(=O)(=O)c1ccccc1)c1ccc(OC)cc1 (stereo not given) | i | 10% | 13 | -8% | 0% | 6%
O=C1OC(c2ccc(F)cc2)CC1CN1CCOCC1 (stereo not given) | 3% | . | 38 | 6% | . | -2%
CCCC(=O)Nc1nnc([C@H]2C[C@H](O)[C@@H](CO)O2)s1 | 6% | . | -96* | -7% | . | -8%
CC(Oc1ccccc1)C(=O)Nc1c(C(=O)Nc2cccc(F)c2)oc2ccccc12 (stereo not given) | -15% | . | 13 | -18% | 2% | -6%
CCOc1cc(C)nc(Oc2ccc(=O)[nH]n2)n1 | -1% | -3% | 51 | -1% | -1% | 11%
Cc1ccc(C)c(-n2nnnc2Sc2nnnn2-c2ccccc2)c1 | . | 11µM* | -97* | . | -2%[11.4 µM] | 16µM*
COc1cc(/C=C2\C(=O)NC(=O)N(c3ccccc3)C2=O)c([N+](=O)[O-])cc1OC | i | 5% | 48 | -15% | 1.6µM* | -30%
O=c1nc2ccc(Cl)cn2c2ccc(S(=O)(=O)N3CCOCC3)cc12 | -15% | -13% | -10 | -8% | -31% | -13%
CC(C)c1cc(C(=O)Nc2cc(Br)ccc2O)no1 | i | -23% | 9 | -7% | 22% | .
CC(C)c1c(C(=O)N/N=C/c2ccc(C(F)(F)F)cc2)nnn1-c1nonc1N | . | 5.6µM* | ? | . | -30% | -25%
CC(C)Oc1ccc(S(=O)(=O)N2CCCCC2)cc1NC(=O)CN1C(=O)NC2(CCCC2)C1=O | -11% | ? | -15 | 6% | -4% | -3%
CN(Cc1ccco1)c1ncnc2ccc(-c3cccnc3)cc12 | -6% | . | . | -3% | ? | -3%
O=C(c1ccc2c3c(cccc13)CC2)C1CCCN(C(=O)c2cccnc2)C1 (stereo not given) | -10% | -13% | ? | -21% | -1% | -24%
COc1ccc(CNC(=O)C2CCCN(S(=O)(=O)c3ccc(-n4cnnn4)cc3)C2)cc1 (stereo not given) | 14% | -22% | -8 | -1% | 0% | -9%
S=C(Nc1ccc(Br)cc1)NC1CCCC1 | -16% | -3% | -65* | -22% | -14% | 36%
Cc1c2cnn(CC(=O)NCCCN3CC(C)CC(C)C3)c(=O)c2c(C)n1Cc1ccccc1Cl (stereo not given) | -22% | -19% | -69* | ? | -9% | -13%
CC(C)(C)NS(=O)(=O)c1ccc(CCC(=O)NCc2ccc3c(c2)OCO3)cc1 | -16% | 13% | 13 | -4% | 32µM* | -13%
CCN(CC(=O)NCc1ccc(Cl)cc1)C(=O)/C=C/c1ccco1 | 2% | 10% | 90 | -6% | 25µM* | -9%
COc1ccc(-c2cc(-c3nnc(COC(=O)CC4CC5CCC4C5)o3)c3ccccc3n2)cc1OC (stereo not given) | -7% | -17% | -24 | -14% | -9% | -29%
CCOC(=O)c1ccc(Nc2nc3ccccc3nc2NS(=O)(=O)c2ccc(Cl)cc2)cc1 | 10µM* | . | -2 | ? | 7% | ?
O=C(NCc1ccccc1)C(=O)NCC(c1cccnc1)N1CCN(c2ccccc2)CC1 (stereo not given) | -14% | . | -17 | -21% | -7% | ?
CCCC(=O)Nc1ccc(C(=O)O)cc1NC(=O)CCC | -9% | 3% | -9 | 3% | 7% | 0%
SMILES | VACV mCherry inh | HCV inhibitor | HCMV antiviral | VACV Venus inh | Sm TGR block | FMDV antiviral
O=S(=O)(c1ccc(Br)cc1)c1nc(-c2ccco2)oc1NCC1CCCO1 (stereo not given) | -15% | 28% | 5 | -7% | 20µM* | 38%
O=C(CSc1ncc2c(n1)-c1ccc(Cl)cc1N(Cc1ccccc1)S2(=O)=O)Nc1ccc(F)c(F)c1 | -7% | . | 7 | -12% | 1% | -18%
CCN1CCN(Cc2cc(Br)ccc2O)CC1 | . | 35µM* | -13 | . | -9% | 9%
COc1ccc(-c2nc(CSCC(=O)N3CCN(c4cc(Cl)ccc4C)CC3)c(C)o2)cc1 | ? | . | -80* | ? | -10% | ?
Cc1cc(C)n2nc(-c3ccc(Cl)cc3)cc2n1 | . | 3% | 173 | . | 1% | 69%
c1ccc(CNc2nc3ccccc3n2CCN2CCOCC2)nc1 | -15% | -10% | 10 | -8% | -5% | .
COc1cc(OC)c(C2C(C#N)=C(N)OC3=C2C(=O)CC(C)C3)cc1OC (stereo not given) | . | 3% | 0 | . | -34% | -12%
O=C(Nc1ccc(Cl)cc1Cl)c1cc(S(=O)(=O)N2CCN(c3ccccc3F)CC2)ccc1F | -8% | . | -65* | -23% | 7% | -19%
CCN(Cc1ccc2c(c1)OCO2)C(=O)CSc1ncnc2sccc12 | . | ? | -3 | . | -6% | -6%
COc1ccc2[nH]c(=O)c(CN(Cc3cccs3)C(=S)Nc3cccc(C)c3)cc2c1 | -15% | ? | -66* | -12% | -7% | -30%
COC(=O)NCC(c1cccnc1)N1CCOCC1 (stereo not given) | -22% | -1% | -17 | 10% | -29% | -29%
CCOC(=O)C(Cc1ccccc1)C(=O)c1ccco1 (stereo not given) | i | 5% | 0 | -5% | -31% | 4%
COC(=O)C1=C(c2ccc(F)cc2OCc2ccccc2)C[C@@H]2CC[C@H]1N2C(=O)NC1Cc2ccccc2C1 | -14% | 11µM* | -8 | ? | -6% | -18%
Cc1cc(Cl)c2oc(C(=O)N3CCOCC3)c(C)c2c1 | i | . | 23 | -11% | . | 57%
CC(/C=N/NC(=O)c1nnn(-c2nonc2N)c1C(C)C)=C\c1ccccc1 | . | 10µM* | -32 | . | 10% | 16%
C/C(CC(=O)Nc1ccccn1)=N\NC(=O)c1ccccc1 | . | 4% | . | . | -3% | .
C[C@H]1CN([C@@H](C)CO)C(=O)CCCn2cc(nn2)CO[C@@H]1CN(C)C(=O)c1cc(-c2ccccc2)on1 | -7% | . | 9 | -11% | . | -6%
Cn1nc(C(C)(C)C)cc1C(=O)NCc1ccc2c(c1)OCO2 | . | 1µM* | -83* | . | -24% | ?
N#C/C(=C\Nc1ccc2cn[nH]c2c1)c1nc(-c2ccc(Cl)cc2)cs1 | 4% | ? | ? | 5% | -6% | -24%
